Active and inactive are the calls of the source. How the calls were made is not given here.

Chain of Pantothenate synthetase (Mycobacterium tuberculosis (strain ATCC 25618 / H37Rv)) (P9WIL5 whole entry, looked up): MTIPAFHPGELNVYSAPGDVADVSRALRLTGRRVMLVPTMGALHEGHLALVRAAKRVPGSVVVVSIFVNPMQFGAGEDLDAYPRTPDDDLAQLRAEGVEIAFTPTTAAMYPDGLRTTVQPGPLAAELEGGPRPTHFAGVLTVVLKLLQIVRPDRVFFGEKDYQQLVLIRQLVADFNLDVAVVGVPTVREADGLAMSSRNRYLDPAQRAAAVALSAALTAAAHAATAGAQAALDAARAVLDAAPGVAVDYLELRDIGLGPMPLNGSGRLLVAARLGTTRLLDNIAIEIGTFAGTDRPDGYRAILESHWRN

This test addresses Pantothenate synthetase (Mycobacterium tuberculosis (strain ATCC 25618 / H37Rv)) (UniProt P9WIL5). In words: Recombinant Mtb pantothenate synthetase (PanC) inhibitors, coupled enzyme, confirmatory (AID 375).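 Further: 0% = full reaction with vehicle and 100% = no enzyme background.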 As to conditions: coupled enzyme assay; at 10 µM, active compounds read high.
For orientation: inhibition means how much of the control response was suppressed. For `O=C(NCc1cccs1)C1CCCN(c2ncccn2)C1` (stereo not given), the inhibition is 0% (inactive).
Then `CO[C@H]1C=CO[C@@]2(C)Oc3c(C)c(O)c4c(O)c(c(C=NN5CCN(C)CC5)c(O)c4c3C2=O)NC(=O)C(C)=CC=C[C@H](C)[C@H](O)[C@@H](C)[C@@H](O)[C@@H](C)[C@H](OC(C)=O)[C@@H]1C`, with 3% (inactive); and `Cc1cc(C)n(-c2nc3sc4c(c3c3nnc(SC(C)C)n23)CC(C)(C)OC4)n1`, with 0% (inactive); and `Cc1ccc(CC2SC(=O)NC2=O)cc1Cl` (stereo not given), with 0% (inactive).
Consider `Cc1cc(C)n(CC(=O)O)n1`, for which the inhibition is 0% (inactive).
Then `COc1ccccc1-n1c(=O)[nH]c2c(C(N)=O)nc(-c3cccnc3)nc21`, with 0% (inactive).
Consider `Cc1onc(-c2c(Cl)cccc2Cl)c1C(=O)NCCN1CCOCC1`, for which the inhibition was 6% (inactive).
The result for `COc1ccccc1CC(=O)NCC1CCCO1` (stereo not given) reads 0% (inactive); that for `COCCn1c(SCC(=O)N2CCc3ccccc32)nc2c(c1=O)SC(C)C2` (stereo not given), 1% (inactive).
As for `COc1cc(OC)cc(-c2nc(N)n[nH]2)c1`, the inhibition was 0% (inactive).
Then `CC(C)N(C(=O)CSc1nnc(NC(=O)C2CCC2)s1)C(C)C`, with 0% (inactive); and `CCCCOC(=O)Cn1c(=N)n(CCN2CCOCC2)c2ccccc21`, with 0% (inactive).
The result for `CCc1ccccc1NC(=O)c1ccoc1C` reads 0% (inactive).
Then `CN1CCN(S(=O)(=O)c2ccc(NC(=O)c3ccc(F)cc3)cc2)CC1`, with 0% (inactive).
For `CCN(CC)CCN1C(=O)C(=O)/C(=C(/O)c2c(C)[nH]c(C(=O)OC)c2C)C1c1ccccc1OC` (stereo not given), the inhibition is 0% (inactive).
Then `Cc1cc(NS(=O)(=O)c2ccc(NC(=O)COc3ccc(Cl)cc3)cc2)no1`, with 9% (inactive).
For the molecule `COc1ccccc1NC1=C(C)C(=O)CC1`, the inhibition was 0% (inactive).
On to `O=C(c1ccco1)N1CCN(CC(=O)N(C2CCCCC2)C2CCS(=O)(=O)C2)CC1` (stereo not given), for which the inhibition is 2% (inactive).
Take `CC1CCN(C(=S)c2ccccc2O)CC1`: the inhibition is 0% (inactive).
In the case of `CCc1nccn1S(=O)(=O)c1ccc(C)c(C)c1`, the inhibition was 0% (inactive).
The result for `O=C(OCc1cc2ccccc2[nH]c1=O)c1ccncc1` reads 7% (inactive); that for `Cc1c(Cl)cccc1NC(=O)CCN1CCCCC1`, 0% (inactive); that for `O=C(Nc1cccc(C(F)(F)F)c1)c1cccnc1N1CCCC1`, 4% (inactive).
Then `c1ccc(-n2ncc3c(NC4CCCCCC4)ncnc32)cc1`, with 0% (inactive); and `COc1ccccc1CN1CC(C(=O)N2CCN(c3ccc(F)cc3)CC2)CC1=O` (stereo not given), with 0% (inactive).
Then `C[C@H]1C[C@@H]2[C@H]([C@@H](O)C[C@@]3(C)[C@H]2CC[C@]3(O)C(=O)CO)[C@@]2(C)C=CC(=O)C=C12`, with 0% (inactive); and `CCCCOc1ccc(CSc2n[nH]c(C)n2)cc1`, with 0% (inactive); and `O=C1NC(=O)C(CC(=O)N(Cc2ccco2)C2(C(=O)NC3CCCC3)CCCCC2)N1` (stereo not given), with 0% (inactive).
For `O=C(c1ccccc1Cl)N1CCc2ccccc2C1`, the inhibition was 0% (inactive).
On to `CCCCc1n[nH]c2c1C(=O)CC(C)(C)C2`, for which the inhibition is 0% (inactive).
Then `CCN(CC)c1ccc(NC(=O)c2[nH]c(C)c(C(C)=O)c2C)c(C)c1`, with 0% (inactive); and `C/C=C(\C)c1nnc(NC(=O)C(C)C)s1`, with 1% (inactive); and `COCc1cc(C)nc(SCC(=O)Nc2cccc(C)c2C)c1C#N`, with 5% (inactive).
Then `COc1ccc(OC)c(NC(=O)CSc2ncccc2C(=O)O)c1`, with 0% (inactive); and `O=C(Nc1ccc(NC(=O)c2ccco2)nc1)c1cccnc1`, with 0% (inactive).
Regarding `CCCC1(C(=O)OCC)NC(c2ccc(N(C)C)cc2)C2C(=O)N(c3ccc(F)cc3)C(=O)C21` (stereo not given), the inhibition is 3% (inactive).
The result for `O=C(NCc1ccccn1)c1cc(-n2cnnc2)ccc1Cl` reads 0% (inactive).
The result for `CCCCOc1ccc(N(CC(=O)NC2CCCC2)C(=O)CCC(=O)Nc2ccccn2)cc1` reads 0% (inactive).
Take `CC1CCCCC1NC(=O)COc1ccc(-n2cnnn2)cc1` (stereo not given): the inhibition is 0% (inactive).
On to `COc1cccc(-n2c(SCC(=O)Nc3cc(C)on3)nc3c([nH]c4ccccc43)c2=O)c1`, for which the inhibition is 2% (inactive).

The record behind these values is PubChem BioAssay.
